Data: PubChem BioAssay AID2284188 (EPA ToxCast)
Calls of active or inactive are those of the source. The calls were made as follows: active = hit-call score of the fitted dose curve at least 0.9, where 1 is the maximum; inactive = score below 0.9.

biological target: Voltage-dependent L-type calcium channel subunit alpha-1C (Rattus norvegicus) (UniProt P22002); assay: ERF_FR_IC_rCACNA1C_Diltiazem: Eurofins (ERF) Calcium Ion Channel Binding (Diltiazem Site) LeadHunter Assay for rat Cav1.2 (L-type)
Sequence (P22002 whole entry, looked up): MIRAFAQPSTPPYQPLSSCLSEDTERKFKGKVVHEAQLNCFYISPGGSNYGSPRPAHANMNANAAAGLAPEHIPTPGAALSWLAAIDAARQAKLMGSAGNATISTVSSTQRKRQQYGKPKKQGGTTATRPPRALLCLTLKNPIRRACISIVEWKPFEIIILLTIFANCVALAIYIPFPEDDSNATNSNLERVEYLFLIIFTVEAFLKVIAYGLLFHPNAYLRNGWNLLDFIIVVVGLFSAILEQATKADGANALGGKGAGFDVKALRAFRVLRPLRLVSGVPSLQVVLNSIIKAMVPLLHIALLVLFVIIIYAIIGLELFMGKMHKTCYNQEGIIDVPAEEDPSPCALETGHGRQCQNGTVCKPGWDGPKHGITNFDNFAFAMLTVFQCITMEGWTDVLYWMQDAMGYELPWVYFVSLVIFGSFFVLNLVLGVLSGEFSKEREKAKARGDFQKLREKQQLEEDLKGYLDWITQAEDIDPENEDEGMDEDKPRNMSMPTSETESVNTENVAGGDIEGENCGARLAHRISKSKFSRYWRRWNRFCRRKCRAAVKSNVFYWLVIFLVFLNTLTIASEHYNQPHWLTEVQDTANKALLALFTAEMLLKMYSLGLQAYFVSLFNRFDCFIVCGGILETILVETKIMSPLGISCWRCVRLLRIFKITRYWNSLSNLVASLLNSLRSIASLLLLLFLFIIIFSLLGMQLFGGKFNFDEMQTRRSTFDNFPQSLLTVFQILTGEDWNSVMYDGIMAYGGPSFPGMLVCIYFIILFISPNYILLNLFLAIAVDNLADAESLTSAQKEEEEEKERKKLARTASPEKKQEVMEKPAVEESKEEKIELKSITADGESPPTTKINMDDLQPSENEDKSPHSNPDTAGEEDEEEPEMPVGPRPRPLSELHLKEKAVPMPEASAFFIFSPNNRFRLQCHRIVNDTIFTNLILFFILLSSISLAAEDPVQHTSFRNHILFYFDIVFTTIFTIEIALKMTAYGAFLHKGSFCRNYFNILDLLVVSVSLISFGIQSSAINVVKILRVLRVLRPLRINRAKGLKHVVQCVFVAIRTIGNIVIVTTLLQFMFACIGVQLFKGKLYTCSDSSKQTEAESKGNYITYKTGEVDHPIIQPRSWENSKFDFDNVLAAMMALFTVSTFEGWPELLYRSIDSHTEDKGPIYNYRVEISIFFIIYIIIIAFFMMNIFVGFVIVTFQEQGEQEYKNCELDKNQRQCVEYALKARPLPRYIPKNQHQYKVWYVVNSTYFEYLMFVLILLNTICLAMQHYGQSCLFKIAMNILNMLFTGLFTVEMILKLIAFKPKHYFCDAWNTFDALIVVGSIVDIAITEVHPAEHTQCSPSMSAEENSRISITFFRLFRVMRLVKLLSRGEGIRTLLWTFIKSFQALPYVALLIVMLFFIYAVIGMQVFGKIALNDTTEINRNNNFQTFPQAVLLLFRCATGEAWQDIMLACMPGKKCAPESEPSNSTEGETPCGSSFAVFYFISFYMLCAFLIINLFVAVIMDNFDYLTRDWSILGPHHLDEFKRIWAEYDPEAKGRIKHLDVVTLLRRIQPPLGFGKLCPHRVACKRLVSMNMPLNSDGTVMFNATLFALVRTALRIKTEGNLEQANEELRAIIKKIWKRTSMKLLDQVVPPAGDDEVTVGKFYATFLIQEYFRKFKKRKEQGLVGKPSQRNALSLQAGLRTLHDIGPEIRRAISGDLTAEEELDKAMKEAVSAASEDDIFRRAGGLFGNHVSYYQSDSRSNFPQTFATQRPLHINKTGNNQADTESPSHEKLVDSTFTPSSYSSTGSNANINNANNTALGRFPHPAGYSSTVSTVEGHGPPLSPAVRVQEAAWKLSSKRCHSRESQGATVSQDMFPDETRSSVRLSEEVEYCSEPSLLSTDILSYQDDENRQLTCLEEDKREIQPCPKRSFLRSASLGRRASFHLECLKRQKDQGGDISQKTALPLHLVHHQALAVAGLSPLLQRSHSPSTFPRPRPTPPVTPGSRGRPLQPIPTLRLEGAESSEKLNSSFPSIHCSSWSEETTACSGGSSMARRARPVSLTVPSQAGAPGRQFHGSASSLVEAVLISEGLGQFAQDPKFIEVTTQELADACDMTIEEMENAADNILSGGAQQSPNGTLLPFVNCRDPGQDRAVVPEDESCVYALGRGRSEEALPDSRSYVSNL
Procedure: ERF_FR_IC_rCACNA1C_Diltiazem is a biochemical, single-readout assay that uses extracted gene-proteins in a cell-free assay. Measurements were taken 2 hour after chemical dosing in a 96-well plate. See Cav1.2 (L-type) Rat Calcium Ion Channel Binding (Diltiazem Site) Assay, Cerep.ERF_FR_IC_rCACNA1C_Diltiazem is an assay component calculated from the ERF_FR_IC_rCACNA1C_Diltiazem assay. It is designed to measure radioligand binding using a type of binding reporter as detected by scintillation counting with radiometry technology.Data from the assay component ERF_FR_IC_rCACNA1C_Diltiazem was analyzed at the assay endpoint, ERF_FR_IC_rCACNA1C_Diltiazem, in the positive analysis fitting direction relative to DMSO as the negative control and baseline of activity. Using a type of binding reporter, loss-of-signal activity can be used to understand changes in binding as they relate to gene CACNA1C. To generalize the intended target to other relatable targets, this assay endpoint is annotated to the ion channel intended target family, where the subfamily is voltage gated (Calcium).
Rat cells are incubated for 120 minutes at room temprature with [3H]diltiazem (15 nM) as substrate and Papaverine as control inhibitor. Test Sample Requirements: Minimum for 1) Screen: 60 ul of 10 mM stock -OR- 1 mg (pre-weighed) for 10 uM final testing. […]

How did the AC50 turn out when O=C(/C=C/c1ccc(O)cc1)CC(=O)/C=C/c1ccc(O)cc1 was run?
Its AC50 is 3.46 µM (active).
